Rce1 inh – yeast Rce1p protease inhibitors, primary screen, biochemical, fluorescence, cell-free homogeneous; calls only; yeast membranes, quenched prenylated peptide cleavage fluorescence; 290,000 compounds, 0.27% hits;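 active means fall in fluorescence gain of 50% or more versus controls, with final raw signal at or below 3038400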
Target sequence (Q03530 whole entry, looked up): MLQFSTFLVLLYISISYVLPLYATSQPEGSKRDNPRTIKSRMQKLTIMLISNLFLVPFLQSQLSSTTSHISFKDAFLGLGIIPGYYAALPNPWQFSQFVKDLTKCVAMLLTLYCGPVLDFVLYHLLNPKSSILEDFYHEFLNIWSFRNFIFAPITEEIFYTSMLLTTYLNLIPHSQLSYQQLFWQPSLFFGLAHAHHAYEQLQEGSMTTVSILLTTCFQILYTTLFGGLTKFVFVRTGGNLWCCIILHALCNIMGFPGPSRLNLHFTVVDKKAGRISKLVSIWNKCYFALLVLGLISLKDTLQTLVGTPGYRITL
PfHsp90 yeast 2 – growth inhibition of PfHsp90-expressing yeast, primary screen, antimalarial PfHsp90 inhibitor project, S. cerevisiae, BacTiter-Glo luminescence, single point, set 2 | inhibition, % at 9.4 µM | 310,000 compounds, 0.32% hits | BacTiter-Glo ATP, 48 h; yeast lacking PDR1 and PDR3 efflux regulators;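 active means every replicate shows inhibition above about 80%, whatever the replicate mean, limit read from the data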
tim23-1 inh – growth inhibitors of tim23-1 mutant yeast, primary screen, luminescence, uHTS. S. cerevisiae tim23-1 growth, BacTiter-Glo luminescence, 24 h. inhibition, % at 20 µM. 330,000 compounds, 1.3% hits. AID 463212, 2010;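 active means growth inhibition of the mutant yeast at or above 50%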;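 further: temperature-sensitive mutant grown at 25 °C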
TIM10 inh – growth inhibitors of isogenic TIM10 control yeast, primary screen, counter-screen for tim10-1 yeast inhibitor project, luminescence, uHTS; inhibition, % at 10 µM; 330,000 compounds, 1.4% hits; S. cerevisiae TIM10 strain growth, BacTiter-Glo luminescence, 24 h;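 active means inhibition of 40% or more at the single tested concentration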;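 further: wild-type TIM10 isogenic control strain grown at permissive 25 °C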
tim10-1 inh – growth inhibitors of tim10-1 mutant yeast, primary screen, luminescence, uHTS; inhibition, % at 20 µM; S. cerevisiae tim10-1 ts strain growth, BacTiter-Glo, 24 h; 330,000 compounds, 2.2% hits; AID 463190, 2010;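 active means inhibition of at least 40%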;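 further: mutant grown at 25 °C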
tim10-1 conf – growth inhibitors of tim10-1 mutant yeast, confirmation, single concentration, luminescence, S. cerevisiae; S. cerevisiae tim10-1 ts strain growth, BacTiter-Glo, 24 h; shares compounds with tim10-1 inh; inhibition, % at 20 µM; 7,400 compounds, 56% hits; AID 463213, 2010;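 active means inhibition of yeast growth at or above a set limit in either of two repeat tests at 20 µM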;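 further: tim10-1 mutant grown at permissive 25 °C to find synthetic lethal compounds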
TIM10 conf – growth inhibitors of wild-type TIM10 yeast, confirmation, counter-screen for tim10-1 synthetic lethality project, single concentration, luminescence, S. cerevisiae; shares compounds with TIM10 inh; S. cerevisiae tim10 strain growth, BacTiter-Glo luminescence, 24 h; inhibition, % at 10 µM; 4,600 compounds, 63% hits;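 active means inhibition of yeast growth at or above a set limit in either of two replicates at 10 µM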; further: this counterscreen used the strain with wild-type TIM10
Hits are given with their value; . = inactive; / = no result shown; + = active, no number. Hits are enriched below; roughly 3.7% of the tested compounds scored in any of these assays.

SMILES	Rce1 inh	PfHsp90 yeast 2	tim23-1 inh	TIM10 inh	tim10-1 inh	tim10-1 conf	others
CN(C)C(=O)Oc1ccc(OCc2nc3ccccc3[nH]2)cc1	.	.	.	.	.	/
COC(=O)C[C@]1(C(=O)OC)CN(C#N)N(c2ccc(Cl)cc2)C12c1ccccc1-c1ccccc12	.	.	.	.	46.3	.
N#CC(C#N)=Cc1ccc(N2CCCC2)cc1	.	.	.	.	41.3	.
COCCCn1c(N)c(C(=O)Nc2ccccc2)c2nc3ccccc3nc21	.	/	.	.	48.3	.
CCN(CC)C(=O)c1ccc(NC(=S)NC(=O)CCc2ccccc2)cc1	.	.	.	.	42.1	.
O=c1[nH]c(=O)n(-c2ccc(Cl)cc2)c(O)c1C=NCCN1CCCCC1	.	.	.	.	.	/
CN(C)c1ccc(C=C(C#N)C#N)cc1	.	.	.	.	.	/
CC1C(OC(=O)CCC(=O)NC(C)(C)CO)O[C@H]2OC3(C)CC[C@H]4[C@H](C)CCC1C24OO3 (stereo partly specified)	.	.	.	.	.	/
CCCCn1c(O)c(C=NC2CC3CCC2(C)C3(C)C)c(=O)[nH]c1=O (stereo unspecified)	.	.	.	.	55.3	40.0
O=C(Nc1ccc(C(F)(F)F)cc1)c1cccn(Cc2ccc3c(c2)OC(F)(F)O3)c1=O	.	.	.	.	45.8	.
O=C(Nc1cccc(C(F)(F)F)c1)c1cccn(Cc2ccc3c(c2)OC(F)(F)O3)c1=O	.	/	.	43.9	48.8	.	TIM10 conf=34.9
Cc1cc(OC(=O)CCCNC(=O)OC(C)(C)C)c2c3c(c(=O)oc2c1)CCC3	.	/	.	.	.	/
C/C=C1/C[N+]2(C)CCC34C(=C(C=O)[C@H]1C[C@@H]32)Nc1ccccc14 (stereo partly specified)	/	.	.	.	.	/
CCOC(C(=O)OCCCN(CC)CC)(c1ccccc1)c1ccccc1	.	/	.	.	.	/
NCCc1ccc(OCc2ccccc2)c(OCc2ccccc2)c1	/	.	.	.	.	/
O=C(c1ccc2c(c1)N(Cc1ccc(F)cc1)CCS2)N1CCC2(CC1)OCCO2	.	.	.	.	40.3	.
CC(C)(O)[C@H]1O[C@H]2CC[C@@]3(C)[C@@](O)(CC[C@H]4Cc5c([nH]c6ccccc56)[C@@]43C)C2=CC1=O	.	/	.	.	47.3	41.0
Cc1ccc(-c2cc(-c3ccc(C)cc3)[n+](-c3ccccc3)c(-c3ccc(C)cc3)c2)cc1	+	.	.	.	42.7	.
CN(C)c1ccc(-[n+]2c(-c3ccccc3)cc(-c3ccccc3)cc2-c2ccccc2)cc1	/	.	.	.	51.8	37.2
CCN1C[C@@]2(COC)C3[C@@H](OC)[C@H]4[C@@H]1[C@@]3(C1C[C@H]3[C@H](OC(=O)c5ccccc5)C1[C@]4(OC(C)=O)C[C@H]3OC)[C@@H](OC)C[C@H]2O (stereo partly specified)	.	/	.	.	.	/
COc1ccccc1CNCCc1ccc(F)cc1	.	.	.	.	.	/
COC(=O)[C@@H]1[C@@H](C(=O)OC)C2(c3ccccc3-c3ccccc32)N(c2ccc(Cl)cc2)N1C#N	.	.	.	.	.	/
CCOc1ccc(CC2(CCc3ccncc3)C(=O)NC(=O)NC2=O)cc1	.	.	.	.	.	/
CN1CCc2cc3c(cc2C1)OCO3	/	.	/	/	/	/
CN(C)C(=O)Oc1ccc2c(c1)O/C(=C\c1cccc(Cl)c1)C2=O	.	.	.	.	40.7	31.8
SMILES	Rce1 inh	PfHsp90 yeast 2	tim23-1 inh	TIM10 inh	tim10-1 inh	tim10-1 conf	others
CN(C(=O)Cc1ccc(Cl)c(Cl)c1)C(CN1CCCC1)c1cccc(OCC(=O)O)c1 (stereo unspecified)	/	.	.	.	.	/
Cn1c(=O)cc(OCCCC(=O)N2CCC3(CC2)OCCO3)c2ccccc21	.	.	.	.	.	/
c1ccc(-c2cc(-c3ccccc3)[n+](-c3ccccc3)c(-c3ccccc3)c2)cc1	.	.	.	.	.	/
O=C(N/N=C/C1C(=O)NC(=S)N(c2ccccc2)C1=O)c1cc(Br)c(O)c(Br)c1 (stereo unspecified)	.	.	.	.	.	/
C[C@H]1[C@H](OC(=O)CCC(=O)NCc2ccc(C(=O)O)cc2)O[C@@H]2O[C@@]3(C)CC[C@H]4[C@H](C)CC[C@@H]1C24OO3	.	.	.	.	43.1	.
C[C@H]1[C@@H](c2ccccc2)O[C@@H](c2ccccc2Br)N1C	.	.	.	.	.	/
O=C(c1ccc2c(c1)ncn2-c1ccc(F)cc1F)N1CCC2(CC1)OCCO2	.	.	.	.	.	/
CN(C)C1(c2nnnn2CCOC(=O)Nc2ccc(Cl)cc2)CCCCC1	.	.	.	.	40.9	37.0
Cc1cc(C=C2C(=O)N(C)C(=S)N(C)C2=O)c(C)n1C1CCCC1	.	.	.	.	46.7	.
Cc1cc2oc(=O)cc(-c3cc4ccccc4o3)c2cc1OC(=O)N(C)C	.	.	.	.	.	/
CN(C)C(=O)Oc1ccc2oc(=O)cc(-c3cc4ccccc4o3)c2c1	.	.	.	.	.	.
Cc1[nH]n(-c2ccccc2)c(=O)c1C(c1ccc([N+](=O)[O-])cc1)c1c(C)[nH]n(-c2ccccc2)c1=O	.	.	.	46.2	55.6	43.8	TIM10 conf=33.0
O=C1CN=C(c2ccccc2)c2cc(Br)ccc2N1Cc1cc(=O)n2ccccc2n1	.	.	.	.	40.7	.
Cc1cc(OC(=O)CCNC(=O)OC(C)(C)C)c2c3c(c(=O)oc2c1)CCC3	.	/	.	.	44.7	38.8
NP(=O)(Nc1ccccc1)Nc1ccccc1	/	.	/	/	/	/
O=C(O)c1ccccc1-c1ccc(C=C2C(=O)N(c3ccccc3)C(=S)N(c3ccccc3)C2=O)o1	.	.	.	.	43.0	38.7
O=C(CCCOc1ccc(Cl)cc1Cl)N1CCC2(CC1)OCCO2	.	/	.	.	42.4	33.5
Cn1c(O)c(C=NC2CC3CCC2(C)C3(C)C)c(=O)[nH]c1=O (stereo unspecified)	.	.	.	.	.	/
Cc1ccc(CN2CCSc3ccc(C(=O)N4CCC5(CC4)OCCO5)cc32)cc1	.	.	.	.	45.5	.
CCN(CC)CCCOC(=O)C(OC(C)C)(c1ccccc1)c1ccccc1	.	.	.	.	42.0	.
O=C(N/N=C/c1c(O)n(C2CCCCC2)c(=S)[nH]c1=O)c1ccccc1O	.	.	.	.	53.0	.

Assay outcomes: PubChem BioAssay, several laboratories
